Measured values as given in PubChem BioAssay AID1159580 (chemical genetic matrix, 2015).
Several values for one entry are separate records, joined by “and”; a condition that tells them apart may be missing. Equal entries are not always repeated. Hit rate of the full screen: of about 5,500 compounds, about 2,000 (36%) were called active. Not shown: some 18% with an inconclusive outcome. No stated cut-off is given here; in the data, active means normalized growth mostly below about 0.91 (no sharp cut-off); inconclusive means no clear call, values can overlap the other calls; inactive means mostly above about 0.92. The list shows a part of the results.

Assay: chemical genetic growth profiling, strain panel (AID 1159580);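 further: tested at 20 µM; growth read once vehicle control cultures reached saturation at 30 °C; 1 = growth at the plate median or of vehicle wells; lower values mean less growth of the strain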
Conditions: growth OD

Measured: normalized growth

O=c1c(O)c(-c2ccc(O)c(O)c2)oc2cc(O)cc(O)c12
active: S. cerevisiae deletion strains, locus YKL160W, strain elf1, hits give low values 0.87 | S. cerevisiae deletion strains, locus YLR027C, strain aat2, hits give low values 0.893 | S. cerevisiae deletion strains, locus YLR221C, strain rsa3, hits give low values 0.906 | S. cerevisiae deletion strains, locus YLR258W, strain gsy2, hits give low values 0.878 | S. cerevisiae deletion strains, locus YLR262C, strain YPT6 (second series), hits give low values 0.779 | S. cerevisiae deletion strains, locus YLR320W, strain mms22, hits give low values 0.869 | S. cerevisiae deletion strains, locus YLR342W, strain FKS1 (second series), hits give low values 0.719 | S. cerevisiae deletion strains, locus YLR342W, strain FKS1, hits give low values 0.8 | S. cerevisiae deletion strains, locus YLR357W, strain rsc2, hits give low values 0.713 | S. cerevisiae deletion strains, locus YLR370C, strain arc18, hits give low values 0.859 | S. cerevisiae deletion strains, locus YLR418C, strain cdc73, hits give low values 0.775 | S. cerevisiae deletion strains, locus YMR058W, strain fet3, hits give low values 0.882 | S. cerevisiae deletion strains, locus YNL071W, strain lat1, hits give low values 0.848 | S. cerevisiae deletion strains, locus YNL209W, strain ssb2, hits give low values 0.636 | S. cerevisiae deletion strains, locus YNL233W, strain BNI4, hits give low values 0.859 | S. cerevisiae deletion strains, locus YOR070C, strain gyp1, hits give low values 0.885 | S. cerevisiae deletion strains, locus YOR083W, strain WHI5, hits give low values 0.808 | S. cerevisiae deletion strains, locus YOR106W, strain vam3, hits give low values 0.653 | S. cerevisiae deletion strains, locus YOR270C, strain vph1, hits give low values 0.749 | S. cerevisiae deletion strains, locus YPL051W, strain arl3, hits give low values 0.814 | S. cerevisiae deletion strains, locus YPL106C, strain sse1, hits give low values 0.783
inactive: S. cerevisiae deletion strains, locus YKL009W, strain mrt4, hits give low values 1.01 | S. cerevisiae deletion strains, locus YKL068W, hits give low values 1.03 | S. cerevisiae deletion strains, locus YKL085W, strain MDH1 (second series), hits give low values 1.06 | S. cerevisiae deletion strains, locus YKL085W, strain MDH1, hits give low values 1.06 | S. cerevisiae deletion strains, locus YKL190W, strain CNB1, hits give low values 0.97 | S. cerevisiae deletion strains, locus YKR001C, strain vps1, hits give low values 0.94 | S. cerevisiae deletion strains, locus YKR026C, strain gcn3, hits give low values 1 | S. cerevisiae deletion strains, locus YKR091W, strain srl3, hits give low values 0.979 | S. cerevisiae deletion strains, locus YLL001W, strain dnm1, hits give low values 0.941 | S. cerevisiae deletion strains, locus YLL026W, hits give low values 0.982 | S. cerevisiae deletion strains, locus YLL041C, strain sdh2, hits give low values 0.979 | S. cerevisiae deletion strains, locus YLR039C, strain RIC1, hits give low values 0.872 | S. cerevisiae deletion strains, locus YLR058C, strain SHM2, hits give low values 0.937 | S. cerevisiae deletion strains, locus YLR102C, strain apc9, hits give low values 1.04 | S. cerevisiae deletion strains, locus YLR113W, strain HOG1, hits give low values 0.98 | S. cerevisiae deletion strains, locus YLR262C, strain YPT6, hits give low values 0.982 | S. cerevisiae deletion strains, locus YLR268W, strain sec22, hits give low values 0.924 | S. cerevisiae deletion strains, locus YLR330W, strain CHS5, hits give low values 0.991 | S. cerevisiae deletion strains, locus YLR371W, strain rom2, hits give low values 0.969 | S. cerevisiae deletion strains, locus YLR384C, strain iki3, hits give low values 0.951 | S. cerevisiae deletion strains, locus YML016C, strain PPZ1, hits give low values 0.961 | S. cerevisiae deletion strains, locus YML032C, strain rad52, hits give low values 1.04 | S. cerevisiae deletion strains, locus YML120C, strain ndi1, hits give low values 0.98 | S. cerevisiae deletion strains, locus YML124C, strain tub3, hits give low values 1.03 | S. cerevisiae deletion strains, locus YMR078C, strain ctf18, hits give low values 1.03 | S. cerevisiae deletion strains, locus YMR125W, strain sto1, hits give low values 1.02 | S. cerevisiae deletion strains, locus YMR129W, hits give low values 0.955 | S. cerevisiae deletion strains, locus YMR205C, strain PFK2, hits give low values 0.929 | S. cerevisiae deletion strains, locus YMR223W, strain ubp8, hits give low values 0.928 | S. cerevisiae deletion strains, locus YMR231W, strain pep5, hits give low values 0.953 | S. cerevisiae deletion strains, locus YMR263W, strain SAP30, hits give low values 0.906 | S. cerevisiae deletion strains, locus YMR307W, strain GAS1, hits give low values 0.683 and 1 | S. cerevisiae deletion strains, locus YNL067W, strain RPL9B, hits give low values 0.913 | S. cerevisiae deletion strains, locus YNL128W, strain TEP1, hits give low values 0.964 and 0.995 | S. cerevisiae deletion strains, locus YNL153C, strain GIM3, hits give low values 0.875 and 0.922 | S. cerevisiae deletion strains, locus YNL175C, strain NOP13, hits give low values 1.01 | S. cerevisiae deletion strains, locus YNL183C, strain NPR1, hits give low values 0.928 | S. cerevisiae deletion strains, locus YNL197C, strain WHI3, hits give low values 1.01 | S. cerevisiae deletion strains, locus YNL224C, strain SQS1, hits give low values 1.02 | S. cerevisiae deletion strains, locus YNL248C, strain rpa49, hits give low values 0.948 | S. cerevisiae deletion strains, locus YNL250W, strain rad50, hits give low values 1.02 | S. cerevisiae deletion strains, locus YNL271C, strain bni1, hits give low values 1.02 | S. cerevisiae deletion strains, locus YNL298W, strain CLA4, hits give low values 1.01 | S. cerevisiae deletion strains, locus YNL307C, strain MCK1, hits give low values 0.948 | S. cerevisiae deletion strains, locus YNL322C, strain KRE1 (second series), hits give low values 0.941 | S. cerevisiae deletion strains, locus YNL322C, strain KRE1, hits give low values 0.929 | S. cerevisiae deletion strains, locus YNR049C, strain mso1, hits give low values 0.967 | S. cerevisiae deletion strains, locus YNR052C, strain pop2, hits give low values 1 | S. cerevisiae deletion strains, locus YOL006C, strain TOP1, hits give low values 0.616 | S. cerevisiae deletion strains, locus YOL012C, strain htz1 0.39 | S. cerevisiae deletion strains, locus YOL147C, strain pex11, hits give low values 1.03 | S. cerevisiae deletion strains, locus YOR001W, strain rrp6, hits give low values 0.925 | S. cerevisiae deletion strains, locus YOR061W, strain CKA2, hits give low values 0.939 | S. cerevisiae deletion strains, locus YOR069W, strain VPS5, hits give low values 0.974 | S. cerevisiae deletion strains, locus YOR080W, strain dia2, hits give low values 0.925 | S. cerevisiae deletion strains, locus YOR083W, strain WHI5 (second series), hits give low values 0.994 | S. cerevisiae deletion strains, locus YOR136W, strain idh2, hits give low values 1.01 | S. cerevisiae deletion strains, locus YOR144C, strain elg1, hits give low values 1.03 | S. cerevisiae deletion strains, locus YOR184W, strain ser1, hits give low values 0.92 | S. cerevisiae deletion strains, locus YOR231W, strain MKK1, hits give low values 0.991 | S. cerevisiae deletion strains, locus YOR265W, strain rbl2, hits give low values 0.963 | S. cerevisiae deletion strains, locus YOR290C, strain snf2, hits give low values 0.888 | S. cerevisiae deletion strains, locus YOR316C, strain cot1, hits give low values 1.04 | S. cerevisiae deletion strains, locus YPL055C, strain LGE1, hits give low values 0.86 and 1 | S. cerevisiae deletion strains, locus YPL078C, strain atp4, hits give low values 0.927 | S. cerevisiae deletion strains, locus YPL240C, strain hsp82, hits give low values 0.936 | S. cerevisiae deletion strains, locus YPL241C, strain CIN2, hits give low values 0.987 | S. cerevisiae deletion strains, locus YPL256C, strain CLN2, hits give low values 0.982 | S. cerevisiae deletion strains, locus YPR119W, strain clb2, hits give low values 1.05 | S. cerevisiae deletion strains, locus YPR141C, strain kar3, hits give low values 1.01 | S. cerevisiae deletion strains, locus YPR163C, strain tif3, hits give low values 1.03 | S. cerevisiae deletion strains, locus YPR167C, strain met16, hits give low values 1.02 | S. cerevisiae deletion strains, strain wtn01, hits give low values 0.931 | S. cerevisiae strains, strain wild type, hits give low values 0.912
